Measured values as given in the supplement of paper PMC10849652.
Of roughly 7,900 targets only a part is listed; those with a hit were picked by preference. About 0.6% of all pairs of compound and target were hits.

How the values were obtained:
Test in all cases: log2 fold change, soluble protein after heating vs DMSO (PISA); higher = thermal stabilisation; K562 cells, 10 uM, 30 min; active = over 0.2 and 3.5 SD of the protein, either way, in both replicates (recomputed)
[1] = compound: CON(C)C(=O)N1N=C(c2cc(F)ccc2F)S[C@@]1(CCCN)c1ccccc1 [filanesib]
Summary of the method: (§1)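 Soluble protein was defined as the supernatant after 21,000xg for 90 min. It came from K562 cells at 2×10^6 cells/mL given 10 μM compound for 30 min, heated in aliquots for 3 min across 48°C-58°C, pooled, and extracted in PBS with 0.5% NP-40 at 4°C, and was quantified by TMTpro 16plex LC-MS/MS with equalised channel sums. Thermal stability against control samples, from duplicates, is reported as log2 fold change.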

[2] = compound: CO[C@H]1C[C@@H]2CC[C@@H](C)[C@@](O)(O2)C(=O)C(=O)N2CCCC[C@H]2C(=O)O[C@H]([C@H](C)C[C@@H]2CC[C@H](n3cnnn3)[C@H](OC)C2)CC(=O)[C@H](C)/C=C(\C)[C@@H](O)[C@@H](OC)C(=O)[C@H](C)C[C@H](C)/C=C/C=C/C=C/1C [zotarolimus]
Summary of the method: as §1

[3] = compound: COc1cc(C(=O)O)ccc1NC(=O)[C@@H]1N[C@@H](CC(C)(C)C)[C@](C#N)(c2ccc(Cl)cc2F)[C@H]1c1cccc(Cl)c1F [idasanutlin]
Summary of the method: as §1

[4] = compound: COc1cc(Nc2ncc3c(n2)-c2ccc(Cl)cc2C(c2c(F)cccc2OC)=NC3)ccc1C(=O)O [alisertib]
Summary of the method: as §1

[5] = compound: COc1cc2nc(-c3cc(F)ccc3O)nc(N[C@@H]3CNC[C@H]3C(C)(C)O)c2cc1OC
Summary of the method: as §1

[6] = compound: COc1cc2ncnc(Nc3ccc(F)c(Cl)c3)c2cc1OCCCN1CCOCC1 [gefitinib]
Summary of the method: as §1

[7] = compound: COc1cccc2cc(-c3nc([C@H]4CC[C@H](C(=O)O)CC4)n4ncnc(N)c34)[nH]c12
Summary of the method: as §1

[8] = compound: CS(=O)(=O)CCNCc1ccc(-c2ccc3ncnc(Nc4ccc(OCc5cccc(F)c5)c(Cl)c4)c3c2)o1 [lapatinib]
Summary of the method: as §1

[9] = compound: CS(=O)(=O)N1CCN(Cc2cc3nc(-c4cccc5[nH]ncc45)nc(N4CCOCC4)c3s2)CC1 [pictilisib]
Summary of the method: as §1

[10] = compound: COC1=CC=C(C=C1)CN2C=CC3=C2C=C(C=C3)C(=O)NO
Summary of the method: as §1

Measured: log2 fold change

HDAC1 (UniProt Q13547)
inactive: [1] 0.059 | [2] -0.019 | [3] -0.023 | [4] 0.031 | [5] 0 | [6] 0.025 | [7] 0.024 | [8] 0.141 | [9] 0.06

FMR1 (UniProt Q06787)
inactive: [10] -0.3 | [1] 0.219 | [2] 0.005 | [4] -0.023 | [5] 0.286 | [7] 0.322 | [8] -0.027 | [9] 0.036

FUNDC1 (UniProt Q8IVP5)
UniProt Q8IVP5, sequence (Q8IVP5 whole entry, looked up): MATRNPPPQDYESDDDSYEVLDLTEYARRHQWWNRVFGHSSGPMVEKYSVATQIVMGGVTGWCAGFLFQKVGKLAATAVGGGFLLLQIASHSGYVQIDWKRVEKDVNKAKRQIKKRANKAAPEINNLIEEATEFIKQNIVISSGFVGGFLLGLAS
inactive: [1] -0.193 | [4] 0.011 | [5] -0.138 | [7] 0.172 | [8] 0.101

HDAC10 (UniProt Q969S8)
UniProt Q969S8, sequence (Q969S8 whole entry, looked up): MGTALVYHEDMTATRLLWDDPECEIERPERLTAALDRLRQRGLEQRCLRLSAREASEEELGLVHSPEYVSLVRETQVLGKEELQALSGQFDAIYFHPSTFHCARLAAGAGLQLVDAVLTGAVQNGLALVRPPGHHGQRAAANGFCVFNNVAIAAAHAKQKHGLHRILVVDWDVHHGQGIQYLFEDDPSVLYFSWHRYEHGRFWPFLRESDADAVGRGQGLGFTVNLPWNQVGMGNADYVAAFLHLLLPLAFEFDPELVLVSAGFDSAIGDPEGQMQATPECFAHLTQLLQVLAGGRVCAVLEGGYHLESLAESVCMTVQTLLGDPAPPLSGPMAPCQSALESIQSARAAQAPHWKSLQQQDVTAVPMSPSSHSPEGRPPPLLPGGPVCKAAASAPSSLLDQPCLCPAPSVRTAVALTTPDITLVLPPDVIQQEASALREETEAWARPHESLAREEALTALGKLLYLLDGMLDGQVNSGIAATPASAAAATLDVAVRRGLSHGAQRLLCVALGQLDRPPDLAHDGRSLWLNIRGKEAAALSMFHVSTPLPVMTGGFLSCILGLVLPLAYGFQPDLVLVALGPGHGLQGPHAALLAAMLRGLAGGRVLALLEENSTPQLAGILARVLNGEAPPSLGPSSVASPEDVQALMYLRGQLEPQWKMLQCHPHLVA
inactive: [2] -0.022 | [3] -0.157 | [4] -0.264 | [5] 0.049 | [6] 0.168 | [7] 0.065 | [8] 0.044 | [9] 0.084

FCF1 (UniProt Q9Y324)
UniProt Q9Y324, sequence (Q9Y324 whole entry, looked up): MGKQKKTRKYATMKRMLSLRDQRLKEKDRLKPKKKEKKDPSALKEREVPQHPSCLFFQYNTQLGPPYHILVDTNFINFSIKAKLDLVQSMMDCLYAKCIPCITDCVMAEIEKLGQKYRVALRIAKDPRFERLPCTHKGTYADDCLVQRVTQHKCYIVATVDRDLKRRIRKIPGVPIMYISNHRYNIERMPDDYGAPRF
inactive: [10] -0.026 | [1] 0.405 | [4] -0.272 | [5] 0.1 | [7] -0.299 | [8] 0.157 | [9] -0.262

IFNGR1 (UniProt P15260)
UniProt P15260, sequence (P15260 whole entry, looked up): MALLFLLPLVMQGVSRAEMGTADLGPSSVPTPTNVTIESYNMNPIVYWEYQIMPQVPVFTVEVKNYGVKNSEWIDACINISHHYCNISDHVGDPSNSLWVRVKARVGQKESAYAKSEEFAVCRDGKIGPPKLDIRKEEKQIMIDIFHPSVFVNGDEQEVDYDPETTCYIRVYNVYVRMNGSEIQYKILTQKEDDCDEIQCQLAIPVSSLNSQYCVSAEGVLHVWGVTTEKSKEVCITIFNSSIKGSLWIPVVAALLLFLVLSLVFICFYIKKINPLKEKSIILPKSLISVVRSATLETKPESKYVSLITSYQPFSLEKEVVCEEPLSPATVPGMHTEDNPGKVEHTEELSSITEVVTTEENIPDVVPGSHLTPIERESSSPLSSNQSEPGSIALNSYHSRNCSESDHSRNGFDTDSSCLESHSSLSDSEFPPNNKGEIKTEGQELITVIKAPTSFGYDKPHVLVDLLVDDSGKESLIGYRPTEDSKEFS
inactive: [1] 0.091 | [2] -0.067 | [3] 0.105 | [4] -0.09 | [5] 0.207 | [6] 0.097 | [7] 0.143 | [8] -0.058 | [9] -0.085

GOLGA8R (UniProt I6L899)
UniProt I6L899, sequence (I6L899 whole entry, looked up): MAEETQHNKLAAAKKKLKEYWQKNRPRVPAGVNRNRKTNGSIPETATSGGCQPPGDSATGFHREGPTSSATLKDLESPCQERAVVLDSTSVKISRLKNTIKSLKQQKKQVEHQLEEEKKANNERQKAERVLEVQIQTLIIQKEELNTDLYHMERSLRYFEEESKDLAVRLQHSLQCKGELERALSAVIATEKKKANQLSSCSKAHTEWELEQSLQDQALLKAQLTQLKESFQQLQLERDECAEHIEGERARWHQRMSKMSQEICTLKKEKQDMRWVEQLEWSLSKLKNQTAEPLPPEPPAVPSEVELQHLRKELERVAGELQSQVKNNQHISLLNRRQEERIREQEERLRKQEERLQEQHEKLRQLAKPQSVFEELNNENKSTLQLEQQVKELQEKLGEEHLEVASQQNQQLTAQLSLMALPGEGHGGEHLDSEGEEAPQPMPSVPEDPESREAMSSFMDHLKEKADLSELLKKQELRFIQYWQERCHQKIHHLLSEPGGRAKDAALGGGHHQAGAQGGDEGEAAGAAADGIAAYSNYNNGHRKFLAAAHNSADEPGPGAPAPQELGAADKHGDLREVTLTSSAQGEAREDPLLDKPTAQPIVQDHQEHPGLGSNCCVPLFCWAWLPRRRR
active: [10] 0.591
inactive: [2] -0.027 | [3] 0.022 | [5] 0.345 | [8] -0.093 | [9] 0.01

GSTT1 (UniProt P30711)
UniProt P30711, sequence (P30711 whole entry, looked up): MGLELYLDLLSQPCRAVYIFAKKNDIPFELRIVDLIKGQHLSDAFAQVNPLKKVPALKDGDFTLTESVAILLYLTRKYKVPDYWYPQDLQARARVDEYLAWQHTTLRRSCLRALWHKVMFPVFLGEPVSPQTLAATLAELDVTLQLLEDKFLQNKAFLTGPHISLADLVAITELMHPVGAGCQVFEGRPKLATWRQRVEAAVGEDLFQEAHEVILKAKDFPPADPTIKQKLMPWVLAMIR
inactive: [10] 0.014 | [2] 0.07 | [3] 0 | [4] -0.118 | [5] -0.015 | [6] 0.023 | [7] 0.029 | [8] 0.003 | [9] 0.027

GID4 (UniProt Q8IVV7)
UniProt Q8IVV7, sequence (Q8IVV7 whole entry, looked up): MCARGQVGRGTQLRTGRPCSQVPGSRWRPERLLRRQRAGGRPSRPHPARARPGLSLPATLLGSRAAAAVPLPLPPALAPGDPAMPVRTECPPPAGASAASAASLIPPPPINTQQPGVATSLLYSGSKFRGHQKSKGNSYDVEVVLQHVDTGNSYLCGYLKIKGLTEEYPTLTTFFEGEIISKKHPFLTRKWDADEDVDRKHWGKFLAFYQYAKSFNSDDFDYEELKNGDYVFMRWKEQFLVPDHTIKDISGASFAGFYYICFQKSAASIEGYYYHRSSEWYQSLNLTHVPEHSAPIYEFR
inactive: [1] -0.089 | [2] 0.013 | [3] -0.023 | [4] -0.074 | [5] 0.097 | [6] -0.067 | [7] 0.01 | [8] -0.14 | [9] 0.024

IDH3A isoform 2 (UniProt P50213)
UniProt P50213, sequence (P50213 whole entry, looked up): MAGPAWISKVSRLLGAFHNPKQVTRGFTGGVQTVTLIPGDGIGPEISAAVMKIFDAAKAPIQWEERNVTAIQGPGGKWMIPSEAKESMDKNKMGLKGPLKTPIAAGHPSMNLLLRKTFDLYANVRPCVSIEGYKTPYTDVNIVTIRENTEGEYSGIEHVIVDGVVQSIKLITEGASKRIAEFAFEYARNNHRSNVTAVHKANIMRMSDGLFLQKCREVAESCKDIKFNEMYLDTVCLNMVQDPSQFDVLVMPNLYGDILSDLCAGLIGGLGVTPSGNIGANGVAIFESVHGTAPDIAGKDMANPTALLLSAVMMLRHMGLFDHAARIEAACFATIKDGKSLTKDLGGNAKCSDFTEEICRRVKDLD
inactive: [10] 0.32 | [2] -0.056 | [3] -0.246 | [6] 0.029

FYB1 isoform 3 (UniProt O15117)
UniProt O15117, sequence (O15117 whole entry, looked up): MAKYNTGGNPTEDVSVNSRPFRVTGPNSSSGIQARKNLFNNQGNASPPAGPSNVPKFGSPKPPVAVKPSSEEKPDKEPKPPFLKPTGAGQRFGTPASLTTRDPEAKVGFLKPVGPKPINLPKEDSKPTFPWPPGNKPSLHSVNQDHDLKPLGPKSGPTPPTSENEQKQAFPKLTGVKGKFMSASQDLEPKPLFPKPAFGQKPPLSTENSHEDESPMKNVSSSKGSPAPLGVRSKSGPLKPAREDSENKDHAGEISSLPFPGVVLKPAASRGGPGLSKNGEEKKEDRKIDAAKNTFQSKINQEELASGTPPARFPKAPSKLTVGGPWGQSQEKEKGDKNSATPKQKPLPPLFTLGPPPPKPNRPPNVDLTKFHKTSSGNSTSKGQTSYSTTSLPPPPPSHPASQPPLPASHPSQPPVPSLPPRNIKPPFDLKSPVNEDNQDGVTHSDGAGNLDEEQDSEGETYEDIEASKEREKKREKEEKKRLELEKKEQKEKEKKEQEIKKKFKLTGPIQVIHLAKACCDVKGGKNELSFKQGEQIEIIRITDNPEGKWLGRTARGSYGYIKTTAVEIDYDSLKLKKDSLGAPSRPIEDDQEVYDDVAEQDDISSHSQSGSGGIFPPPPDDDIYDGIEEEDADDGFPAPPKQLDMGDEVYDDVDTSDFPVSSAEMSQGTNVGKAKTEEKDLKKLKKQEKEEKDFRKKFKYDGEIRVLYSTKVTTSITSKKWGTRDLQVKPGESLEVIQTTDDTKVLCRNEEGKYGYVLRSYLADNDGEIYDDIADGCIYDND
inactive: [10] 0.001 | [1] 0.06 | [3] -0.106 | [4] -0.035 | [5] 0.026 | [6] 0.103 | [7] 0.134 | [8] 0.068 | [9] 0.108

FAT1 (UniProt Q14517)
inactive: [10] 0.098 | [1] 0.097 | [2] -0.08 | [4] -0.267 | [5] 0.027 | [6] 0.023 | [7] -0.098 | [8] 0.029 | [9] 0.041

HDAC7 isoform 5 (UniProt Q8WUI4)
inactive: [1] 0.121 | [2] 0.054 | [3] 0.024 | [4] -0.075 | [5] 0.075 | [6] -0.015 | [7] 0.046 | [8] 0.071 | [9] -0.004

FAT2 (UniProt Q9NYQ8)
inactive: [10] 0.247 | [2] 0.104 | [4] 0.208 | [5] 0.031 | [7] -0.024 | [8] -0.089 | [9] -0.497

HNRNPUL1 (UniProt M0R247)
inactive: [10] -0.028 | [1] 0.029 | [2] -0.468 | [3] 0.277 | [5] 0.117 | [6] 0.1 | [8] -0.15

ICMT (UniProt O60725)
inactive: [10] -0.083 | [1] -0.189 | [3] -0.029 | [4] -0.046 | [5] -0.112 | [6] 0.154 | [7] 0.085 | [8] 0.206

GNL3 (UniProt Q9BVP2)
inactive: [1] -0.038 | [2] -0.012 | [3] -0.212 | [4] -0.12 | [6] 0.067 | [7] 0.071 | [9] 0.061

GSK3B isoform 2 (UniProt P49841)
inactive: [10] 0.133 | [1] -0.034 | [2] 0.013 | [3] -0.121 | [5] 0.056 | [6] -0.041 | [7] 0.022 | [8] -0.013 | [9] 0.014

FIZ1 (UniProt Q96SL8)
inactive: [10] -0.081 | [1] 0.078 | [2] 0.048 | [4] 0.117 | [6] 0.001 | [7] -0.108 | [9] 0.016

HS1BP3 (UniProt Q53T59)
UniProt Q53T59, sequence (Q53T59 whole entry, looked up): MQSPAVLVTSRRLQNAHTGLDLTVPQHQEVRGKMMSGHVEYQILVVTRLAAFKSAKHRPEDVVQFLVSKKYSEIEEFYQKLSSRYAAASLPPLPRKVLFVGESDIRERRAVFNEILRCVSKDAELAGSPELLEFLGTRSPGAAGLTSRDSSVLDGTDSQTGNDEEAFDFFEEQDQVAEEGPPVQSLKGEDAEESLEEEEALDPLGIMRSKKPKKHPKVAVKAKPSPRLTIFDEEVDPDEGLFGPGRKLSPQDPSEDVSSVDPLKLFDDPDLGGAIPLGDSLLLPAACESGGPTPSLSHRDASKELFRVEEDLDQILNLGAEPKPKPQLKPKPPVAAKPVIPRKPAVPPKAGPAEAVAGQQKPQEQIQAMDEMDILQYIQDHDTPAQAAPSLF
inactive: [10] 0.032 | [1] -0.085 | [2] 0.02 | [3] 0.039 | [5] 0.087 | [6] -0.196 | [8] 0.118

FBXO9 (UniProt Q9UK97)
UniProt Q9UK97, sequence (Q9UK97 whole entry, looked up): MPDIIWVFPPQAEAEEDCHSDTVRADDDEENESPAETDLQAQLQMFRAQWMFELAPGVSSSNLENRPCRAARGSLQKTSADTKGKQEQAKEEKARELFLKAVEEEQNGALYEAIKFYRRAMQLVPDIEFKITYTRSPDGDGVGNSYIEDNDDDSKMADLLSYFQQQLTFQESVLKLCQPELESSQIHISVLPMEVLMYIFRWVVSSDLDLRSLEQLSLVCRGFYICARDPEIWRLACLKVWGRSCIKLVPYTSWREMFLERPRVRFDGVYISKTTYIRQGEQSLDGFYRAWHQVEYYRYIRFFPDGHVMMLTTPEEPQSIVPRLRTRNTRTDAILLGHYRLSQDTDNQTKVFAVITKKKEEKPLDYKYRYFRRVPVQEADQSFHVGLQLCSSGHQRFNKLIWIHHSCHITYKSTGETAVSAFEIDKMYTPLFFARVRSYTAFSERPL
active: [4] 0.466
inactive: [10] 0.124 | [2] -0.027 | [5] -0.169 | [6] 0.007 | [7] 0.077 | [8] 0.012 | [9] 0.036
